Out of some 330,000 compounds screened, about 1,000 (0.3%) were called active. A call without a number means that no potency is given here. Not shown: some 3% with an inconclusive outcome. This is one part of a sample in which actives are shown more often than they occur. The call rests on the fitted dose curve; in most records, active means well fitted inhibition curve with a large enough effect; inconclusive means small, poorly fitted or top-dose-only effect; inactive means no such curve, though single readings can be large or run the other way; tested in mouse RAW 264.7 cells.
Assay: qHTS for Inhibitors of Cell Surface uPA Generation; further: nearly all actives have a fitted effect of over 55% in size
Settings: cell surface uPA generation assay; series mostly up to 38.3 µM
How it was run: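 RAW 264.7, 4000 cells/well, o/n 37 C; cpd 1:5 dilution, up to 38.3 uM final; 24 h 37 C/5% CO2 with reagent; ATP-Lite lum. High ATP = LF entry blocked.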
With `O=C(CNC(=O)[C@@H]1Cc2ccccc2CN1)NC1CCCCC1` the Potency was “inactive”.
For `OCCCNc1nccc(-c2cc(Nc3cccc(Cl)c3)ncn2)n1`, the Potency was 1.58 µM (active).
With `O=C1/C(=C\c2ccc(O)cc2)CCC1CNc1ccc(Cl)cc1` (stereo unspecified) the Potency was “inactive”.
With `C/C(=N\Nc1ccc(Cl)nn1)c1ccccc1O` the Potency was “inactive”.
In the case of `CN(C)CCNC(=O)c1ccc(Cl)c2cc3ccccc3nc12`, the Potency is reported as “inactive”.
For `Cc1c(NS(=O)(=O)c2cccc(C(=O)Nc3ccc(SC(F)F)cc3)c2)c(=O)n(-c2ccccc2)n1C`, the Potency was “inactive”.
For `Cc1ccc(CNC(=O)Cn2cnc3c(NCc4ccccc4)ncnc32)o1`, the Potency was 11.2 µM (active).
For `COc1ccc(C(=O)c2c3ccc([N+](=O)[O-])cc3[n+]([O-])n2CCCN)cc1`, the Potency was 0.794 µM (active).
In the case of `O=C(CC(=O)c1cccnc1)c1ccccc1`, the Potency is reported as “inactive”.
With `Cc1ccc(OCCNC(=O)c2cccc(S(=O)(=O)N3CCN(Cc4ccccc4)CC3)c2)cc1` the Potency was “inactive”.
With `Cc1c[n+]([O-])ccc1[N+](=O)[O-]` the Potency was “inactive”.
In the case of `C=CCNc1cnn(-c2ccc(C)cc2)c(=O)c1Cl`, the Potency is reported as “inactive”.
In the case of `Cc1ccc(S(=O)(=O)N2CCC(C(=O)N3CCCCCCC3)CC2)cc1`, the Potency is reported as “inactive”.
With `OCCCNc1nc(-c2ccccc2)c2cc(Cl)ccc2n1` the Potency was “inactive”.
In the case of `Oc1ccc(Br)cc1C=Nc1ccc2[nH]ncc2c1`, the Potency is reported as “inactive”.
In the case of `O=C(Nc1ccn(CCCNCc2ccc3[nH]ccc3c2)c(=O)n1)OCc1ccccc1`, the Potency is reported as “inactive”.
In the case of `C=CCOC(=O)N1CCC2CC1c1cc(-c3ccc(OC)cc3)ccc12` (stereo unspecified), the Potency is reported as “inactive”.
With `O=C(NNC(=O)c1ccccc1O)c1ccccc1O` the Potency was “inactive”.
For `CCc1ccc(OCC2c3cc(OC)c(OC)cc3CCN2C(C)=O)cc1` (stereo unspecified), the Potency was “inactive”.
With `Cc1ccc2c(c1)C1CN(C)CCC1N2S(=O)(=O)c1cccc(F)c1` (stereo unspecified) the Potency was “inactive”.
For `Cc1cccc(-n2ncc(Cl)c(Cl)c2=O)c1`, the Potency was 10 µM (active).
With `COc1ccc(/C=C/C(=O)OCC(=O)N2CCN(S(=O)(=O)c3ccc(C)cc3C)CC2)cc1OC` the Potency was “inactive”.
For `CCc1c(Nc2ccccc2C)nc(N)[nH]c1=O`, the Potency was “inactive”.
For `COc1ccc(CC2c3cc(OC)c(OC)cc3CC[N+]2(C)CCC(=O)OCCCCCOC(=O)CC[N+]2(C)CCc3cc(OC)c(OC)cc3C2Cc2ccc(OC)c(OC)c2)cc1OC` (stereo unspecified), the Potency was 10 µM (active).
In the case of `COc1ccc(-c2cn3cccnc3n2)cc1`, the Potency is reported as “inactive”.
For `CCOC(=O)c1c(C)[nH]c(C)c1S(=O)(=O)N(C)CC(=O)Nc1ccccc1C`, the Potency was “inactive”.
In the case of `COc1ccc(-c2cn3ccc(C)cc3n2)cc1`, the Potency is reported as 1 µM (active).
In the case of `Cc1cccc(N2C(=O)c3cccnc3C2=O)c1`, the Potency is reported as “inactive”.
With `COC(=O)C1=CN(Cc2ccc(OC)c(OC)c2)C=C(C(=O)OC)C1c1cccs1` the Potency was “inactive”.
For `O=c1ccn([C@@H]2O[C@H](CNS(=O)(=O)c3cc4ccccc4s3)[C@@H](O)[C@H]2O)c(=O)[nH]1`, the Potency was “inactive”.
In the case of `NC1=NOC(=O)C1C1CCCCC1` (stereo unspecified), the Potency is reported as “inactive”.
With `COc1ccc(S(=O)(=O)N2CCc3ccccc32)cc1C(=O)Nc1cc(S(C)(=O)=O)ccc1Cl` the Potency was “inactive”.
For `COc1ccc(-c2nnc(-c3ccc4ccccc4c3)o2)cc1`, the Potency was “inactive”.
In the case of `Cn1cc(C2OC(=O)c3ccccc32)c2ccccc21` (stereo unspecified), the Potency is reported as “inactive”.
In the case of `COc1ccc(C(=O)Nc2nncs2)c(OC)c1`, the Potency is reported as 11.2 µM (active).
In the case of `CN(O)C(=S)c1ccccc1`, the Potency is reported as “inactive”.
With `CC(=O)Oc1ccc(OC(C)=O)c2c1C1C=CC2CC1` the Potency was “inactive”.
For `NS(=O)(=O)c1cccnc1Nc1cccc(Cl)c1`, the Potency was “inactive”.
In the case of `CC(=O)c1cccc(-c2ccc(CN3C(CC(C)C)C(=O)N(Cc4cn(CC5CCCCC5)nn4)CCS3(=O)=O)cc2)c1` (stereo unspecified), the Potency is reported as “inactive”.
For `C[C@H](O)[C@@H]1C(=O)N2CCc3ccc(N4CCOCC4)cc3[C@@H]2C[C@@H]1N(C)C(=O)C(C)(C)C`, the Potency was “inactive”.
For `C[C@]12CCC(=O)C=C1C=CC1C2CC[C@@]2(C)C1CC[C@@]21CCC(=O)O1` (stereo partly specified), the Potency was “inactive”.
With `Nc1c(C(=O)NCc2ccccc2)nnn1Cc1cccc(Cl)c1` the Potency was 11.2 µM (active).
In the case of `Cn1c(CCN2CCCCCC2)nc2cc(NC(=O)Nc3ccccc3)ccc21`, the Potency is reported as “inactive”.
With `C=CCCC(=O)N1C[C@H]2CON(C)[C@H]2C[C@H]1c1cccc(Nc2ccccc2)c1` the Potency was “inactive”.
With `O=c1nc(NO)ccn1C1CCCO1` (stereo unspecified) the Potency was “inactive”.
In the case of `CC(=O)Nc1ccc(Nc2c3ccccc3nc3ccccc23)cc1`, the Potency is reported as 1 µM (active).
With `COc1ccc(S(=O)(=O)N2C[C@H]3CON(C)[C@H]3C[C@H]2c2cccc(Br)c2)cc1` the Potency was “inactive”.
In the case of `Cc1ccc(S(=O)(=O)n2oc(=O)c(C3CCCCC3)c2N)cc1`, the Potency is reported as “inactive”.
In the case of `COc1ccc2c(C(=O)c3ccc(C)cc3)n(CCC(N)=O)[n+]([O-])c2c1`, the Potency is reported as “inactive”.
With `COc1ccc(CNC(=O)C2CCCC2)cc1` the Potency was “inactive”.
For `O=C(NCc1ccc2c(c1)OCO2)c1cc([N+](=O)[O-])ccc1N1CCOCC1`, the Potency was 2.82 µM (active).
In the case of `COc1cc(C(=O)CCc2ccc3c(c2)OCO3)cc(OC)c1OC`, the Potency is reported as “inactive”.
With `CCN(CC)S(=O)(=O)c1ccc(-c2cn3ccc(C)cc3n2)cc1` the Potency was “inactive”.
With `COc1ccc(C(=O)CC(=O)C(=O)Nc2cc([N+](=O)[O-])ccc2OC)cc1` the Potency was “inactive”.
For `C[C@H](NC(=O)[C@@H]1Cc2ccccc2CN1C(=O)OC(C)(C)C)C(=O)NC1CCCC1`, the Potency was “inactive”.
For `Cc1nc2cc(NC(=O)Nc3cccc(F)c3)ccc2n1C`, the Potency was 3.98 µM (active).
For `CCN1CCN(CCNC(=O)c2ccc(/C=C3/Sc4ccccc4N(Cc4cccc(C)c4)C3=O)cc2)CC1`, the Potency was 6.31 µM (active).
In the case of `Oc1ccc(/C=N/Nc2ccc(C(F)(F)F)cn2)cc1O`, the Potency is reported as “inactive”.
In the case of `COn1c(-c2ccc(Cl)cc2Cl)nc2ncccc21`, the Potency is reported as “inactive”.
In the case of `c1ccc(CCc2ccccn2)cc1`, the Potency is reported as “inactive”.
With `Nc1ccc2c(c1)C(=Cc1cccnc1)c1ccccc1-2` the Potency was “inactive”.
In the case of `NNc1cccc(C=Cc2ccccc2)cc1=O`, the Potency is reported as “inactive”.
With `O=C(N/N=C/c1cccc(O)c1)c1cc2c(ccc3ccccc32)o1` the Potency was “inactive”.
In the case of `CC(=NNC(=S)N1CCCCCC1)c1ccccn1`, the Potency is reported as “inactive”.
With `O=C1/C(=C\c2ccc([N+](=O)[O-])cc2)CS(=O)(=O)C/C1=C/c1ccc([N+](=O)[O-])cc1` the Potency was “inactive”.
For `COc1cccc(C=CC(=O)C=CC=Cc2ccccc2)c1`, the Potency was “inactive”.
Potency means the concentration at half of the fitted maximal effect.
